From PubChem BioAssay (NCATS)
Inconclusive results are not listed. Calls of active or inactive are those of the source. Calls come from the whole dose curve; as a rule, active = well fitted cell-killing curve with a large enough effect; inconclusive = small, poorly fitted or top-dose-only effect, or effect the other way; inactive = flat fitted curve, though single readings scatter.

system: CASKI; test: Primary qHTS to identify gynecologic anti-cancer compounds using libraries of approved drugs and bioactive compounds (AID 1345084); details: Gynecologic cancer cell panel viability, ATPlite luminescence, 48 h; series mostly up to 57.5 µM; activity change, negative = cytotoxicity: at the top concentration; note: nearly all actives have a fitted effect of over 55% in size
Outline: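 Cells, 1,000 per well, were allowed to settle for 16 h at 37 C before compound addition. Five concentrations were tested for 48 h, and viability was read by ATPlite luminescence after 15 min at room temperature.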
% is set by controls: 0 for no effect and ±100 for the full control effect.

Row | SMILES | activity change, negative = cytotoxicity
1 | COC(=O)c1ccc(OC(CO)C(O)c2ccc(O)c(OC)c2)c(OC)c1 (stereo unspecified) | -5.65% [at 38.5 µM] (inactive)
2 | COc1ccc2nc(S(=O)(=O)Cc3ncc(C)c(OC)c3C)[nH]c2c1 | -5.78% (inactive)
3 | CC(=O)c1cc2c(cc1O)OC(C)(C)C=C2 | -2.92% (inactive)
4 | COc1ccc([C@@]2(O)c3c(ccc(CC=C(C)C)c3O)NC(=O)[C@@H]2OC)cc1 | 14.1% [at 38.5 µM] (inactive)
5 | COC(=O)C1=CO[C@@H](O[C@@H]2O[C@H](CO)[C@@H](O)[C@H](O)[C@H]2O)[C@H]2[C@@H]1C=C[C@@]21C=C([C@H](C)O)C(=O)O1 | -0.705% [at 25.3 µM] (inactive)
6 | c1ccc(N2CCN(CCc3nn[nH]n3)CC2)cc1 | 5.01% (inactive)
7 | Cc1cc2c(c(=O)[nH]1)OC(C(O)CC(C)C)O2 (stereo unspecified) | 3.16% (inactive)
8 | CC(=O)c1ccc2c(c1)C(O)C(C(C)(C)O)O2 (stereo unspecified) | 9.37% (inactive)
9 | CC1(C)CC[C@]2(C(=O)O[C@@H]3O[C@H](CO[C@@H]4O[C@H](CO)[C@@H](O)[C@H](O)[C@H]4O[C@@H]4O[C@H](CO)[C@@H](O)[C@H](O)[C@H]4O)[C@@H](O)[C@H](O[C@@H]4O[C@H](CO)[C@@H](O)[C@H](O)[C@H]4O)[C@H]3O)CC[C@]3(C)C(=CCC4[C@@]5(C)CC[C@@H](O)[C@@](C)(C(=O)O[C@@H]6O[C@H](CO)[C@@H](O)[C@H](O)[C@H]6O)C5CC[C@]43C)[C@@H]2C1 (stereo partly specified) | -2.18% [at 6.55 µM] (inactive)
10 | CC1=C(C)C(=O)OC(C(C)C2CCC3C4CC=C5CC(OC6OC(COC7OC(CO)C(O)C(O)C7O)C(O)C(O)C6O)CC(O)C5(C)C4CCC23C)C1 (stereo unspecified) | -8.12% [at 25.3 µM] (inactive)
11 | CC(C)=CCC[C@](C)(O)[C@H]1CC[C@]2(C)[C@@H]1[C@H](O)CC1[C@@]3(C)CC[C@H](O)C(C)(C)C3[C@@H](O[C@@H]3O[C@H](CO)[C@@H](O)[C@H](O)[C@H]3O[C@@H]3OC[C@@H](O)[C@H](O)[C@H]3O)C[C@]12C (stereo partly specified) | -3.1% [at 25.3 µM] (inactive)
